In PubChem BioAssay (NCATS):
Inconclusive results are not listed. Where a call stands in place of a potency, no number is given. Unmarked numbers belong to inactive results. Activity calls are given as the source filed them. Unless noted, calls follow the shape of the dose curve; as a rule, active = well fitted curve in the direction sought with a large enough effect; inconclusive = small, poorly fitted or top-dose-only effect, or another doubt; inactive = no such curve, though single readings can be large; an effect the other way counts as inactive or inconclusive.

Columns and labels:
[1] = molecular target: Calcium and integrin-binding protein 1 (Homo sapiens) (UniProt Q99828); assay: Primary qHTS for Identification of Calcium Integrin Binding Protein 1 (CIB1) Competitor (AID 1508620);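 also: GST tagged CIB1 binding a fluorescein labelled alphaIIb integrin peptide tracer; top concentration of the series differs between compounds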
Sequence of Calcium and integrin-binding protein 1 (Homo sapiens) (Q99828 whole entry, looked up): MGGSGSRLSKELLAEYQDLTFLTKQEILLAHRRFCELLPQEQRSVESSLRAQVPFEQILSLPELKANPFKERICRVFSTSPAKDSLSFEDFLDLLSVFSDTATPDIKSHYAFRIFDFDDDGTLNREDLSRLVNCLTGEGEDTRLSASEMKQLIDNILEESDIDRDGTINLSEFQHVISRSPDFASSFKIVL
Summary of the method: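 Fluorescence polarization competition: GST-tagged CIB1 (1 uM final) preincubated with compound 15 min at room temperature, then FITC-labelled alphaIIb peptide (100 nM final) added. After 15 min at room temperature, polarization read at Ex 480/Em 540.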

[2] = molecular target: Cytochrome P450 2C9 (Homo sapiens) (UniProt P11712); assay: Cytochrome P450 family 2 subfamily C member 9 (CYP2C9) small molecule antagonists: luciferase biochemical (cell-free) qHTS assay (AID 1645842; active = well fitted curve in the direction sought with a large enough effect in the repeat runs; an effect the other way counts as inactive or inconclusive; also: series mostly up to about 57 µM; nearly all actives have a fitted effect of over 55% in size)
Sequence of Cytochrome P450 2C9 (Homo sapiens) (P11712 whole entry, looked up): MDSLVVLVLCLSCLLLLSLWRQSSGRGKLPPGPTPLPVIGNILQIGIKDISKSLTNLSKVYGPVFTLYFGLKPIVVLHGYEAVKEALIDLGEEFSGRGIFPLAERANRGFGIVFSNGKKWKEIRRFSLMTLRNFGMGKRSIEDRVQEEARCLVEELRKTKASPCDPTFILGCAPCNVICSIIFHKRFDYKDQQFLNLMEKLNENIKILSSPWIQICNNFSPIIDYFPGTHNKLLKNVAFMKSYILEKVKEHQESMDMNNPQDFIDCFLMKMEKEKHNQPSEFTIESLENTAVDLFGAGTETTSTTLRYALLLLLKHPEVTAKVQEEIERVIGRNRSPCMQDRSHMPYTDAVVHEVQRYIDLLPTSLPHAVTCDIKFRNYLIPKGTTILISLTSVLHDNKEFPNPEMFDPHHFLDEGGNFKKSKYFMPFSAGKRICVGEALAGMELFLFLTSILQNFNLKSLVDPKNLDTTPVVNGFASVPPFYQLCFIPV
Summary of the method: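 Luminescence, after 20 min with luciferin detection reagent, reflected CYP2C9 turnover during a 1 h NADPH-driven reaction at 37C. Enzyme-substrate mix contained 0.4% bovine serum albumin and was preincubated with compound 10 min at room temperature.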

[3] = Primary qHTS for inhibitors of nuclear receptor binding SET domain protein 2 (NSD2) in an isogenic RCH-ACV NSD2 p.E1099K mutant (9B) (AID 1645876); also: nearly all actives have a fitted effect of over 70% in size; also: potency is read from the fitted curve at half-maximal effect
[4] = molecular target: N-terminal Xaa-Pro-Lys N-methyltransferase 1 (Homo sapiens) (UniProt Q9BV86); assay: Confirmatory qHTS for Inhibitors of N-terminal methyltransferase 1 (NTMT1): MTaseGlo Assay (AID 1645874); also: nearly all actives have a fitted effect of over 65% in size; also: potency is read from the fitted curve at half-maximal effect;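 as to activity change, negative = inhibition: luminescence from SAH made as NTMT1 methylates SPKRIA peptide using SAM; series mostly up to about 100 µM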
Sequence of N-terminal Xaa-Pro-Lys N-methyltransferase 1 (Homo sapiens) (Q9BV86 whole entry, looked up): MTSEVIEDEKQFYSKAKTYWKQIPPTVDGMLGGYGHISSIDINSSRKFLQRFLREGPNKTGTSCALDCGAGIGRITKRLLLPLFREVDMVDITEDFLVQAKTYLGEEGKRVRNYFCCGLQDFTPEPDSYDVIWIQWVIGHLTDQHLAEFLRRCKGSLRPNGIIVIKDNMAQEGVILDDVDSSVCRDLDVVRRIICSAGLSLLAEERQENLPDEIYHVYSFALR
Summary of the method: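 Preincubation of NTMT1 (125 nM) plus SAM (100 uM) with test compounds lasted 15 min; methylation of 1 uM SPKRIA then proceeded 30 min in the dark at room temperature. Luciferase signal reported SAH produced.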

## CCCCCCOc1cc2c(cc1N(C)c1ncc(C(=O)O)cn1)C(C)(C)CCC2(C)C
[1]
  Potency: inactive
[2]
  Potency: inactive
[3]
  Potency: inactive

## COc1cc2c(cc1O)CC[C@H]1[C@@H]2CC[C@]2(C)[C@H](O)CC[C@@H]12
[1]
  Potency: inactive
[4]
  Potency: 39800 nM (active)
[3]
  Potency: 1450 nM (active)

## NC(=O)[C@H](O[C@@H]1O[C@H](CO)[C@@H](O)[C@H](O)[C@H]1O)c1ccccc1
[1]
  Potency: inactive
[3]
  Potency: inactive

## Nc1ncnc2c1nc(N)n2[C@@H]1O[C@H](CO)[C@@H](O)[C@H]1O
[1]
  Potency: inactive
[4]
  Potency: inactive
[3]
  Potency: 1450 nM (active)

## CC1(C(=O)O)CCCC2(C)C3=CCC4CC3(CCC12)CC4CO (stereo not given)
[1]
  Potency: inactive
[3]
  Potency: inactive

## COc1cc(O)cc(C)c1C(=O)O[C@@H]1[C@H](O)[C@@H](CO)O[C@H]1n1ccc(=O)[nH]c1=O
[1]
  Potency: inactive
[3]
  Potency: inactive

## CNC(=O)c1ccccc1Nc1nc(Nc2ccc3c(c2OC)CCC[C@@H](N2CCN(CCO)CC2)C3)ncc1Cl
[1]
  Potency: inactive
[3]
  Potency: 6610 nM (active)

## CC(C)(O)C1CCC(C)(C2CCC3(C)C4CCC5C(C)(C(=O)OC6OC(CO)C(O)C(O)C6O)C(O)CC(O)C56CC46CCC23C)O1 (stereo not given)
[1]
  Potency: inactive
[3]
  Potency: inactive

## CC(=O)O[C@H]1[C@@H](O)[C@H](O[C@H]2[C@@H]3C=CO[C@@H](O[C@H]4O[C@@H](CO)[C@H](O)[C@@H](O)[C@@H]4O)[C@@H]3[C@@]3(CO)O[C@@H]23)O[C@@H](C)[C@@H]1OC(=O)/C=C/c1ccccc1
[1]
  Potency: inactive
[3]
  Potency: inactive

## CC(=O)N[C@@H](C(=O)O[C@H]1CCC(C)(C)[C@@H]2CCC3=C(COC3=O)[C@@]12C)C(C)C
[1]
  Potency: inactive
[3]
  Potency: inactive

## O=C(O)C(O[C@@H]1O[C@H](CO[C@@H]2O[C@H](CO)[C@@H](O)[C@H](O)[C@H]2O)[C@@H](O)[C@H](O)[C@H]1O)c1ccccc1 (stereo not given in full)
[1]
  Potency: inactive
[3]
  Potency: inactive

## C[C@@H]1O[C@@H](O[C@H]2[C@H](O[C@H]3[C@H](O[C@H]4CC[C@@]5(C)C(CC[C@]6(C)C5CC=C5[C@@H]7CC(C)(C)CC[C@]7(C(=O)O[C@@H]7O[C@H](CO)[C@@H](O[C@@H]8O[C@@H](C)[C@H](O)[C@@H](O)[C@H]8O)[C@H](O)[C@H]7O)CC[C@]56C)C4(C)C)OC[C@H](O)[C@@H]3O)O[C@H](CO)[C@@H](O)[C@@H]2O)[C@H](O)[C@H](O)[C@H]1O (stereo not given in full)
[1]
  activity change, negative = inhibition: -0.624% [at 12.4 µM]
[3]
  activity change, negative = viability loss: -8.33% [at 9.23 µM]

## CO/N=C(/C(=O)N[C@@H]1C(=O)N2C(C(=O)O)=C(Cn3ccc(=N)n3CCO)CS[C@H]12)c1csc(N)n1
[1]
  Potency: inactive
[3]
  Potency: inactive

## CC1CC2OC3(OC2C(C)(C)O)C1C1(C)CCC24CC25CCC(O[C@@H]2OC[C@@H](O)[C@H](O)[C@H]2O)C(C)(C)C5CC=C4C1(C)C3O (stereo not given in full)
[1]
  Potency: inactive
[3]
  Potency: inactive

## CC(=O)c1ccc2c(c1)C(O)C(C(C)(C)O)O2 (stereo not given)
[1]
  Potency: inactive
[3]
  Potency: inactive

## C[C@@H]1C(=O)O[C@H]2[C@@H](O)C34[C@H]5C[C@@H](C(C)(C)C)C36[C@@H](OC(=O)[C@@H]6O)O[C@@]4(C(=O)O5)[C@@]12O (stereo not given in full)
[1]
  Potency: inactive
[3]
  Potency: inactive

## C[C@@H]1C(=O)O[C@H](C)[C@H]1CC(=O)[C@](C)(O)[C@H]1CC[C@@]2(O)C3=CC(=O)[C@@H]4C[C@@H](O)[C@@H](O)C[C@]4(C)C3CC[C@]12C (stereo not given in full)
[1]
  Potency: inactive
[3]
  Potency: inactive

## C=C1C(O)CC2C(C(=O)O)=COC(O[C@@H]3O[C@H](COC(=O)/C=C/c4ccc(O)cc4)[C@@H](O)[C@H](O)[C@H]3O)C12 (stereo not given in full)
[1]
  Potency: inactive
[3]
  Potency: inactive

## CC(C)=CCC/C(C)=C/Cc1ccc(O)c(C2OC(=O)c3cc(C(=O)O)cc(O)c32)c1O (stereo not given)
[1]
  Potency: inactive
[3]
  Potency: inactive

## COc1ncc(Nc2ncc([C@@H](C)N3CCN(S(C)(=O)=O)CC3)cc2-c2nc(C)nc(N)n2)cc1F
[1]
  Potency: inactive
[3]
  Potency: 5.2 nM (active)

## CCCCNc1ncc2c(-c3ccc(F)cc3)nn(CC3CCC(N)CC3)c2n1 (stereo not given)
[1]
  Potency: inactive
[3]
  Potency: 2240 nM (active)

## CC(=O)O[C@@H]1[C@@H](O)[C@H](C)O[C@@H](O[C@H]2[C@@H]3C=CO[C@@H](O[C@@H]4O[C@H](CO)[C@@H](O)[C@H](O)[C@H]4O)[C@@H]3[C@@]3(CO)O[C@@H]23)[C@@H]1OC(=O)/C=C/c1ccccc1
[1]
  Potency: inactive
[3]
  Potency: inactive

## NC1CCCCN(c2c(F)cc3c(=O)c(C(=O)O)cn(C4CC4)c3c2Cl)C1 (stereo not given)
[1]
  Potency: inactive
[3]
  Potency: inactive

## COc1ccc(-c2c(-c3cc(C(=O)O)ccn3)ncn2C)cc1
[1]
  Potency: inactive
[3]
  Potency: inactive

## CC1(C)CC2C=C(C(=O)O)C3COC(=O)C(O)(CO)C23C1 (stereo not given)
[1]
  Potency: inactive
[3]
  Potency: inactive

## C=C(C)C(=O)OC1C(OC(C)=O)/C(C=O)=C\CC/C(CO)=C/C2OC(=O)C(=C)C21 (stereo not given)
[1]
  Potency: inactive
[3]
  Potency: 3170 nM (active)
